Data published in PubChem BioAssay AID624171 (National Center for Advancing Translational Sciences (NCATS), 2012).
The campaign covered roughly 410,000 compounds. About 1,200 (0.29%) were called active. Another 2% or so got no clear call; they are omitted. This is one part of a sample in which actives are shown more often than they occur. Calls come from the whole dose curve; as a rule, active = well fitted activation curve with a large enough effect; inconclusive = small, poorly fitted or top-dose-only effect; inactive = flat fitted curve, though single readings scatter.

Assay: qHTS of Nrf2 Activators; note: nearly all actives have a fitted effect of over 65% in size; for activation: % of control where 0% means no effect
Conditions: AREc32 ARE-luciferase reporter (MCF7-derived line), luminescence, 24 h; series mostly up to 46.1 µM; activation: at the top concentration
From the text: Many diseases have some form of oxidative stress injury and ties to inflammation, causing a host of problems for the patient. The antioxidant response element (ARE) plays an important role in alleviating the harmful effects of oxidative stress. The antioxidant response element (ARE) is a transcriptional regulatory element involved in the activation of genes coding for a number of antioxidant proteins and detoxifying enzymes. These enzymes work in concert to protect tissues from oxidative insults and chemical toxicities in human hepatocytes and immune cells. The protective effects of ARE activation are primarily triggered through Nrf2 (NF-E2-related factor) binding to and activating AREs. It is known that Nrf2 controls the production of over 250 antioxidant and detoxification proteins (Hu et al., 2006), thereby protecting tissues by increasing cellular antioxidant content and suppressing inflammatory signaling pathways. The transcription factor Nrf2 is a central link between oxidative chemicals, such as phenolic antioxidants and electrophilic compounds, and the activation of ARE. Nrf2 levels are constitutively low as a consequence of its interaction with Keap1, which targets its degradation (Zipper and Mulcahy, 2002). Electrophiles react with key cysteine residues in Keap1, releasing Nrf2 and allowing its translocation to the nucleus. Once within the nucleus, Nrf2 complexes with coactivators such as p300, and binds to the AREs to induce gene transcription of cytoprotective enzymes, resulting in the prevention of toxicity. Activation of Nrf2 protects tissues by increasing cellular antioxidant content and suppressing inflammatory signaling pathways. Identifying novel and potent Nrf2 activators by using the AREc32 cell line to detect ARE activation by small molecules will lead to the identification and development of probes to study protective pathways in multiple tissues. These specific probes are essential to study the ARE pathway, and eventually to determine whether this pathway does activate genes that could protect against a host of diseases, including cardiovascular diseases, obesity, diabetes, Alzheimer's, and Parkinson's disease.
This project's aim is to identify novel and potent Nrf2 activators by using the AREc32 cell line to detect ARE activation by small molecules, which will lead to the identification and development of probes to study the ARE pathway.
NIH Chemical Genomics Center [NCGC]
NIH Molecular Libraries Probe Centers Network [MLPCN]
Assay Submitter (PI): Curtis Klaassen, University of Kansas Medical Center
5 uL of 1000 cells/well of AREc32_Fluc cells are seeded into 1536-well plate in OPTI-MEM medium with 5% FBS. The plates are incubated overnight at 37 deg C with 5% CO2. Then through pin tool transfer, 23 nL of compounds are added to each well before a 24 hr incubation at 37 deg C with 5% CO2. After the addition of 2.5 uL of Steady-Glo. the plates are kept at RT for 30 min, before they are read on the ViewLux.
Potency is the fitted concentration of half-maximal effect.

Structure (SMILES) | activation | Potency
Cc1cccc(Cn2cccc(C(=O)Nc3ccc4c(c3)OCCO4)c2=O)c1 | -0.518% (inactive) | 
Cc1ccc(-n2c(/C=C/c3cccc(C(F)(F)F)c3)nc3ccccc3c2=O)cc1 | 3.6% (inactive) | 
COc1ccc(C2C=C(C)Oc3c2c(=O)oc2ccccc32)cc1OC (stereo not given) | -1.49% (inactive) | 
CCNc1nc2[nH]c(=O)c3c(c2s1)OC(N)=C(C#N)C3c1cccs1 (stereo not given) | 2.92% (inactive) | 
N#CC1=C(N)Oc2c(c(=O)oc3ccccc23)C1c1ccccc1OC(=O)c1cccs1 (stereo not given) |  | 11.2 µM (active)
